Source: the supplement of paper PMC7411054
Structures can show the parent of a compound that is named as a salt.

What was measured:
Assay in all cases: phenotypically active (imaging signature differs from DMSO and reproducible) at any of 0.3-9 uM (binary (1 = active, 0 = inactive)); higher = active
Settings in all cases: treatment time: 24 h
A549-ACTB-RAB5A = test system: A549-ACTB-RAB5A
Outline: (§1)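 Four wells per concentration (0.3, 1, 3 or 9 µM) were treated for 24 h in each of fifteen gene-edited reporter lines from A549, HepG2 and WPMY1 cells, then imaged live. After normalising live-cell features to solvent control wells, deviation was defined as ≥3 of 4 wells lying past the 95th percentile of control Euclidean distances. Reproducibility was defined as a median replicate Pearson correlation above the 95th percentile of non-replicates. Both had to hold for phenotypic activity.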

A549-CANX-COX4 = test system: A549-CANX-COX4
Outline: as §1

A549-GM130-SQSTM1 = test system: A549-GM130-SQSTM1
Outline: as §1

A549-TP53BP1-CLTA = test system: A549-TP53BP1-CLTA
Outline: as §1

A549-TUBA1B-RELA = test system: A549-TUBA1B-RELA
Outline: as §1

HepG2-ACTB-RAB5A = test system: HepG2-ACTB-RAB5A
Outline: as §1

HepG2-CANX-COX4 = test system: HepG2-CANX-COX4
Outline: as §1

HepG2-GM130-SQSTM1 = test system: HepG2-GM130-SQSTM1
Outline: as §1

HepG2-TP53BP1-CLTA = test system: HepG2-TP53BP1-CLTA
Outline: as §1

HepG2-TUBA1B-RELA = test system: HepG2-TUBA1B-RELA
Outline: as §1

WPMY1-ACTB-RAB5A = test system: WPMY1-ACTB-RAB5A
Outline: as §1

WPMY1-CANX-COX4 = test system: WPMY1-CANX-COX4
Outline: as §1

WPMY1-GM130-SQSTM1 = test system: WPMY1-GM130-SQSTM1
Outline: as §1

WPMY1-TP53BP1-CLTA = test system: WPMY1-TP53BP1-CLTA
Outline: as §1

WPMY1-TUBA1B-RELA = test system: WPMY1-TUBA1B-RELA
Outline: as §1

Measured: phenotypically active

CN1CC[C@]23c4ccccc4N[C@H]1[C@]21CCN(C)[C@H]3Nc2ccccc21 [Calycanthine]
inactive: A549-ACTB-RAB5A 0 | A549-CANX-COX4 0 | A549-GM130-SQSTM1 0 | A549-TP53BP1-CLTA 0 | A549-TUBA1B-RELA 0 | HepG2-ACTB-RAB5A 0 | HepG2-CANX-COX4 0 | HepG2-GM130-SQSTM1 0 | HepG2-TP53BP1-CLTA 0 | HepG2-TUBA1B-RELA 0 | WPMY1-ACTB-RAB5A 0 | WPMY1-CANX-COX4 0 | WPMY1-GM130-SQSTM1 0 | WPMY1-TP53BP1-CLTA 0 | WPMY1-TUBA1B-RELA 0

CCC1(c2ccccc2)C(=O)NCNC1=O [primidone]
inactive: A549-ACTB-RAB5A 0 | A549-CANX-COX4 0 | A549-GM130-SQSTM1 0 | A549-TP53BP1-CLTA 0 | A549-TUBA1B-RELA 0 | HepG2-ACTB-RAB5A 0 | HepG2-CANX-COX4 0 | HepG2-GM130-SQSTM1 0 | HepG2-TP53BP1-CLTA 0 | HepG2-TUBA1B-RELA 0 | WPMY1-ACTB-RAB5A 0 | WPMY1-CANX-COX4 0 | WPMY1-GM130-SQSTM1 0 | WPMY1-TP53BP1-CLTA 0 | WPMY1-TUBA1B-RELA 0

C[C@]12CC[C@@H]3c4ccc(O)cc4CC[C@H]3[C@@H]1CCC2=O [estrone]
inactive: A549-ACTB-RAB5A 0 | A549-CANX-COX4 0 | A549-GM130-SQSTM1 0 | A549-TP53BP1-CLTA 0 | A549-TUBA1B-RELA 0 | HepG2-ACTB-RAB5A 0 | HepG2-CANX-COX4 0 | HepG2-GM130-SQSTM1 0 | HepG2-TP53BP1-CLTA 0 | HepG2-TUBA1B-RELA 0 | WPMY1-ACTB-RAB5A 0 | WPMY1-CANX-COX4 0 | WPMY1-GM130-SQSTM1 0 | WPMY1-TP53BP1-CLTA 0 | WPMY1-TUBA1B-RELA 0

O=C1NC(=O)C(c2ccccc2)(c2ccccc2)N1 [phenytoin]
inactive: A549-ACTB-RAB5A 0 | A549-CANX-COX4 0 | A549-GM130-SQSTM1 0 | A549-TP53BP1-CLTA 0 | A549-TUBA1B-RELA 0 | HepG2-ACTB-RAB5A 0 | HepG2-CANX-COX4 0 | HepG2-GM130-SQSTM1 0 | HepG2-TP53BP1-CLTA 0 | HepG2-TUBA1B-RELA 0 | WPMY1-ACTB-RAB5A 0 | WPMY1-CANX-COX4 0 | WPMY1-GM130-SQSTM1 0 | WPMY1-TP53BP1-CLTA 0 | WPMY1-TUBA1B-RELA 0

CCCc1nn(C)c2c(=O)[nH]c(-c3cc(S(=O)(=O)N4CCN(C)CC4)ccc3OCC)nc12 [Sildenafil citrate]
inactive: A549-ACTB-RAB5A 0 | A549-CANX-COX4 0 | A549-GM130-SQSTM1 0 | A549-TP53BP1-CLTA 0 | A549-TUBA1B-RELA 0 | HepG2-ACTB-RAB5A 0 | HepG2-CANX-COX4 0 | HepG2-GM130-SQSTM1 0 | HepG2-TP53BP1-CLTA 0 | HepG2-TUBA1B-RELA 0 | WPMY1-ACTB-RAB5A 0 | WPMY1-CANX-COX4 0 | WPMY1-GM130-SQSTM1 0 | WPMY1-TP53BP1-CLTA 0 | WPMY1-TUBA1B-RELA 0

C[N+](C)(CCCCCC[N+](C)(C)CCCN1C(=O)c2ccccc2C1=O)CCCN1C(=O)c2ccccc2C1=O [W-84 dibromide]
inactive: A549-ACTB-RAB5A 0 | A549-CANX-COX4 0 | A549-GM130-SQSTM1 0 | A549-TP53BP1-CLTA 0 | A549-TUBA1B-RELA 0 | HepG2-ACTB-RAB5A 0 | HepG2-CANX-COX4 0 | HepG2-GM130-SQSTM1 0 | HepG2-TP53BP1-CLTA 0 | HepG2-TUBA1B-RELA 0 | WPMY1-ACTB-RAB5A 0 | WPMY1-CANX-COX4 0 | WPMY1-GM130-SQSTM1 0 | WPMY1-TP53BP1-CLTA 0 | WPMY1-TUBA1B-RELA 0

COc1ncc2cc(C(=O)Nc3cc(C(=O)NCc4cccc(Cl)c4)ccc3Cl)c(=O)[nH]c2n1
inactive: A549-ACTB-RAB5A 0 | A549-CANX-COX4 0 | A549-GM130-SQSTM1 0 | A549-TP53BP1-CLTA 0 | A549-TUBA1B-RELA 0 | HepG2-ACTB-RAB5A 0 | HepG2-CANX-COX4 0 | HepG2-GM130-SQSTM1 0 | HepG2-TP53BP1-CLTA 0 | HepG2-TUBA1B-RELA 0 | WPMY1-ACTB-RAB5A 0 | WPMY1-CANX-COX4 0 | WPMY1-GM130-SQSTM1 0 | WPMY1-TP53BP1-CLTA 0 | WPMY1-TUBA1B-RELA 0

O=C1CC(c2ccc(O)cc2)Oc2cc(O)cc(O)c21 (stereo not given) [Naringenine]
inactive: A549-ACTB-RAB5A 0 | A549-CANX-COX4 0 | A549-GM130-SQSTM1 0 | A549-TP53BP1-CLTA 0 | A549-TUBA1B-RELA 0 | HepG2-ACTB-RAB5A 0 | HepG2-CANX-COX4 0 | HepG2-GM130-SQSTM1 0 | HepG2-TP53BP1-CLTA 0 | HepG2-TUBA1B-RELA 0 | WPMY1-ACTB-RAB5A 0 | WPMY1-CANX-COX4 0 | WPMY1-GM130-SQSTM1 0 | WPMY1-TP53BP1-CLTA 0 | WPMY1-TUBA1B-RELA 0

O=S(=O)(N[C@H](CO)C(C(F)(F)F)C(F)(F)F)c1ccc(Cl)s1 [begacestat]
inactive: A549-ACTB-RAB5A 0 | A549-CANX-COX4 0 | A549-GM130-SQSTM1 0 | A549-TP53BP1-CLTA 0 | A549-TUBA1B-RELA 0 | HepG2-ACTB-RAB5A 0 | HepG2-CANX-COX4 0 | HepG2-GM130-SQSTM1 0 | HepG2-TP53BP1-CLTA 0 | HepG2-TUBA1B-RELA 0 | WPMY1-ACTB-RAB5A 0 | WPMY1-CANX-COX4 0 | WPMY1-GM130-SQSTM1 0 | WPMY1-TP53BP1-CLTA 0 | WPMY1-TUBA1B-RELA 0

CCOC(=O)[C@H](CCc1ccccc1)N[C@@H](C)C(=O)N1[C@H](C(=O)O)C[C@@H]2CCC[C@@H]21 [ramipril]
inactive: A549-ACTB-RAB5A 0 | A549-CANX-COX4 0 | A549-GM130-SQSTM1 0 | A549-TP53BP1-CLTA 0 | A549-TUBA1B-RELA 0 | HepG2-ACTB-RAB5A 0 | HepG2-CANX-COX4 0 | HepG2-GM130-SQSTM1 0 | HepG2-TP53BP1-CLTA 0 | HepG2-TUBA1B-RELA 0 | WPMY1-ACTB-RAB5A 0 | WPMY1-CANX-COX4 0 | WPMY1-GM130-SQSTM1 0 | WPMY1-TP53BP1-CLTA 0 | WPMY1-TUBA1B-RELA 0
